Out of some 59,000 compounds screened, about 6,500 (11%) were called active. Another 15% or so got no clear call; they are omitted. The sample holds actives, similar compounds and a random draw of the others, so the mix is not that of the screen. Rule as the data show it: active = max dye-equivalent concentration above about 10 nM; inconclusive = mostly about 1.1 nM to 9.6 nM; inactive = weaker than that.
Test: qHTS Assay for Spectroscopic Profiling in A350 Spectral Region
Settings: Compound autofluorescence, 340/450 nm, Alexa 350 dye-equivalents; stronger effect = higher value
Description: NIH Molecular Libraries Screening Centers Network [MLSCN]
NIH Chemical Genomics Center [NCGC]
Occasionally, the artifactual effect may originate from the compounds own spectral or other biophysical properties which generally tend to track its assay concentration. Pre-screening/profiling the library with respect to the compounds spectral properties should help one exclude false positives early on. While the most informative fluorescent profiling data set is obtained by performing a full excitation and emission scan of each well by using a monochromator-based plate reader, such an approach is practical only on a very limited scale as scanning each well requires long time. An alternative approach, applied here, is to perform plate reader scans using selected excitation and emission wavelength pairs to generate a multidimensional relational database that correlates compound concentration and the respective relative fluorescence intensity at a given wavelength set. A standard curve of Alexa 350 (A 350) present on each plate as six-point concentration series, was used to compute a normalized fluorescence response, termed dye-equivalent concentration, for each compound at each concentration.
NCGC Assay Protocol Summary:
100 mM Tris buffer, pH 8.0
The wells in columns 1 through 4 of a Kalypsys polypropylene 1536-well compound plate were filled with standard solutions of fluorophore corresponding to the spectral region of interest. Solutions of A 350 were placed in the following wells: I1, J1: 3 mM, I2, J2: 300 uM, I3, J3: 30 uM, I4, J4: zero (DMSO), K1, L1: 3 uM, K2, L2: […], K3, L3: 300 nM, K4, L4: zero (DMSO).
Six uL of buffer were dispensed to 1536-well Greiner black plates. Compounds and dye standards (23 nL) were transferred via Kalypsys PinTool. The plates were incubated for 15 min at room temperature, and then read on ViewLux (Perkin-Elmer) High-throughput CCD imager using 340 nm and 450 nm excitation and emission filter set.
Keywords: NIH Roadmap, MLSCN, MLI, MLSMR, qHTS, NCGC, A350, A-350, Fluorescent Profiling.
With CS(=O)(=O)c1ccc2nc(NC(=O)CN3CCCCCC3)sc2c1 the max dye-equivalent concentration was “inactive”. For CCc1nnc(NC(=O)CSc2nnc(COc3ccc(C#N)cc3)n2-c2ccccc2)s1, the max dye-equivalent concentration was “inactive”. In the case of Cc1noc(C)c1C(=O)Nc1ccccn1, the max dye-equivalent concentration was “inactive”. For CC(=O)OCc1cc(=O)n(C)c(=O)n1C, the max dye-equivalent concentration was “inactive”. With Cc1ccc(C(=O)NC2CCN(C(=O)N3CCOCC3)CC2)cc1 the max dye-equivalent concentration was “inactive”. For Cc1ccc(S(=O)(=O)NC(=O)NN2C[C@H]3CCC[C@@H]3C2)cc1, the max dye-equivalent concentration was “inactive”. For O=C(NCc1ccccn1)Nc1ccc(F)cc1, the max dye-equivalent concentration was “inactive”. For O=C(CS(=O)(=O)Cc1ccccc1)NCC1CCCO1 (stereo unspecified), the max dye-equivalent concentration was “inactive”. With CN(CCC#N)c1ncnc2scc(-c3ccccc3)c12 the max dye-equivalent concentration was “inactive”. For CCc1nnc(NS(=O)(=O)c2ccc(NS(=O)(=O)c3ccccc3)cc2)s1, the max dye-equivalent concentration was “inactive”. With NC(=O)CSc1oc(-c2cccs2)nc1S(=O)(=O)c1ccccc1 the max dye-equivalent concentration was “inactive”. In the case of O=C(Nc1ccc(F)cc1)c1cccnc1N1CCOCC1, the max dye-equivalent concentration was “inactive”. In the case of CC(C)Cn1c(CCC(=O)O)ccc1-c1cccs1, the max dye-equivalent concentration was 410 nM (active). For O=C(Cn1cc(C(=O)c2cccs2)c2ccccc21)NCc1cccs1, the max dye-equivalent concentration was 25 nM (active). For CCN(CC)S(=O)(=O)c1ccc(NC(=O)CN(c2cccc(F)c2)S(C)(=O)=O)cc1, the max dye-equivalent concentration was “inactive”. For CCOC(=O)c1sc(=S)n(-c2cccc(OC)c2)c1N, the max dye-equivalent concentration was “inactive”. With Cc1c(NC(=O)c2cccnc2)c(=O)n(-c2ccccc2)n1C the max dye-equivalent concentration was “inactive”. For N#C/C=C1\Sc2ccccc2C(=O)N1CC(=O)N1CCN(S(=O)(=O)c2ccccc2)CC1, the max dye-equivalent concentration was 15 nM (active). With c1cncc(CNc2ccnc(-c3ccc4c(c3)OCO4)n2)c1 the max dye-equivalent concentration was 15 nM (active). For C=CCn1c(SCc2cc(C(=O)OC)c(C)o2)nnc1-c1ccncc1, the max dye-equivalent concentration was “inactive”. In the case of O=C(c1ccncc1)N1CCC2(CCN(Cc3cc(C(F)(F)F)cc(C(F)(F)F)c3)CC2)CC1, the max dye-equivalent concentration was “inactive”. In the case of NCC(=O)[C@@H](O)[C@H](O)[C@H](O)CO, the max dye-equivalent concentration was “inactive”. In the case of O=C1[C@@H]2C(Cc3ccc(O)cc3)NC3(C(=O)Nc4ccc(F)cc43)[C@@H]2C(=O)N1c1ccc(F)cc1 (stereo partly specified), the max dye-equivalent concentration was “inactive”. In the case of CCn1c(=N)c(S(=O)(=O)c2ccc(F)cc2)cc2c(=O)n3ccccc3nc21, the max dye-equivalent concentration was 780 nM (active). In the case of O=C(CSc1nc2cc3c(cc2c(=O)n1CCC1=CCCCC1)OCO3)NCc1ccco1, the max dye-equivalent concentration was “inactive”. In the case of CCOc1cccc(-c2nnc3sc(COc4ccc(OC)cc4)nn23)c1, the max dye-equivalent concentration was “inactive”. In the case of Cc1nc2cnc(N3CCN(C)CC3)nc2n(C[C@H]2CCCO2)c1=O, the max dye-equivalent concentration was 59 nM (active). For O=C(Nc1cccnc1)c1ccc2c(c1)OCO2, the max dye-equivalent concentration was “inactive”. For O=c1c2[nH]c3ccc(Cl)cc3c2ncn1Cc1ccccn1, the max dye-equivalent concentration was “inactive”. With O=c1cnc2cnc(Nc3ccccc3)nc2n1Cc1ccc(F)cc1 the max dye-equivalent concentration was “inactive”. For COc1cccc(Cn2c(=O)c(-c3cc(F)cc(F)c3)nc3cnc(OC)nc32)c1, the max dye-equivalent concentration was “inactive”. With CSc1cccc(NC(=O)C2CCCN2S(=O)(=O)c2ccc3c(c2)CCC(=O)N3)c1 (stereo unspecified) the max dye-equivalent concentration was “inactive”. In the case of CCOC(=O)N1CCC(NC(=O)C(C)n2c3ccccc3c3cnn(C)c(=O)c32)CC1 (stereo unspecified), the max dye-equivalent concentration was “inactive”. For Cc1ccc(S(=O)(=O)NCC(=O)OCC(=O)N2CCc3ccccc32)cc1, the max dye-equivalent concentration was “inactive”. For CC1(C)C(=O)C2(CCCCC2)C(=O)OC1c1cccs1 (stereo unspecified), the max dye-equivalent concentration was “inactive”. With CCCOc1ccc(NC(=O)C2CCCNC2=O)cc1 (stereo unspecified) the max dye-equivalent concentration was “inactive”. With CCOC(=O)C1C(=O)NC(N2CCN(c3ccccc3)CC2)=NC1c1ccco1 (stereo unspecified) the max dye-equivalent concentration was “inactive”. With CCN(CC)C(=O)CSc1nnc(-c2cnccn2)n1-c1ccc(C)cc1 the max dye-equivalent concentration was “inactive”. For COC(=O)[C@@H]1[C@H]2C[C@H]3c4[nH]c5cc(OC)ccc5c4CCN3C[C@@H]2C[C@@H](OC(=O)c2cc(OC)c(OC)c(OC)c2)[C@@H]1OC, the max dye-equivalent concentration was “inactive”. With COc1ccc(S(=O)(=O)N2CCOCC2)cc1C(=O)Nc1nc2ccccc2s1 the max dye-equivalent concentration was 26 nM (active). With COc1ccccc1CNc1ncncc1-c1cccc(NS(C)(=O)=O)c1 the max dye-equivalent concentration was “inactive”. With Cc1nc(SCC(=O)Nc2cc(C)on2)c2c(C)c(C)sc2n1 the max dye-equivalent concentration was “inactive”. In the case of COc1ccc(NS(=O)(=O)c2ccc(NC(=O)C(C)(C(F)(F)F)C(F)(F)F)cc2)nn1, the max dye-equivalent concentration was 23 nM (active). With C=CCn1c(SCn2nnc3ccccc3c2=O)nnc1-c1ccc(Cl)cc1 the max dye-equivalent concentration was “inactive”. In the case of CCNc1ncc2nc(CCc3ccccc3)c(=O)n(-c3ccc(OC)cc3)c2n1, the max dye-equivalent concentration was 15 nM (active). With Cc1ccc2cccc(O)c2[n+]1[O-] the max dye-equivalent concentration was 16 nM (active). For CCOC(=O)c1ccc(NC(=O)CSc2ncccn2)cc1, the max dye-equivalent concentration was “inactive”. In the case of O=C1c2ccccc2C(=O)N1c1ccccc1S(=O)C(F)(F)F (stereo unspecified), the max dye-equivalent concentration was “inactive”. For Cc1ccc(S(=O)(=O)N2CCN(Cc3cccc(C)c3O)CC2)cc1, the max dye-equivalent concentration was “inactive”. In the case of CN(C(=O)COc1nnc(-c2cccs2)c(-c2cccs2)n1)c1ccccc1, the max dye-equivalent concentration was “inactive”. With CCc1ccc2oc(-c3ccc(N)cc3)nc2c1 the max dye-equivalent concentration was 140 nM (active). For O=S(=O)(CCc1nc2ccccc2o1)c1ccc(Cl)cc1, the max dye-equivalent concentration was “inactive”. With COc1ccc(-c2nnn(CC(=O)N(CCO)C(C(=O)NC3CCCC3)c3ccc(F)cc3)n2)cc1 (stereo unspecified) the max dye-equivalent concentration was “inactive”. With COc1ccccc1-c1nnc(SCC(=O)Nc2ccccc2)o1 the max dye-equivalent concentration was “inactive”. In the case of Cc1c(C)c2cc3c4c(oc3c(C)c2oc1=O)CCCC4, the max dye-equivalent concentration was 25 nM (active). With Cc1ccc(C(=O)CS(C)(=O)=O)cc1 the max dye-equivalent concentration was 19 nM (active).
